From PubChem BioAssay
The entries come from a sample that favours hits as a whole.
LmPK inh – blocks Leishmania mexicana pyruvate kinase activity | purified LmPK, Kinase-Glo ATP luminescence, 1 h | Potency, µM (highest dose often 57.5 µM), most hits filed as inhibitors | 290,000 tested, 0.37% active | Q27686 | AID 1721
Target sequence (Q27686 whole entry, looked up): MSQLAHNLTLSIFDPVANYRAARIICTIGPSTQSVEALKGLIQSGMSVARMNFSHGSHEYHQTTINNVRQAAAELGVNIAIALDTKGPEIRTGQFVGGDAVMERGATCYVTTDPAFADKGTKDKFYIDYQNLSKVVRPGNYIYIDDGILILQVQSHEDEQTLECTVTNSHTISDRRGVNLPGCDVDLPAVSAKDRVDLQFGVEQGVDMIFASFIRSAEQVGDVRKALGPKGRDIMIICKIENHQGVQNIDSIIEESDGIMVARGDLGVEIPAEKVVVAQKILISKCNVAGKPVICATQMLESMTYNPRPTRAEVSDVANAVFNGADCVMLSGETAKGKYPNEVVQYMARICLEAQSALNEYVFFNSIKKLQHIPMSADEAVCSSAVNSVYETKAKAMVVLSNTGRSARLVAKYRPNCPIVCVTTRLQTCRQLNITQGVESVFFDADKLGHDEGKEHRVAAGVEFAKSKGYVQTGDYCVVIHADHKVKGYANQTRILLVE
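qHTS format; LmPK 0.1 nM; substrates PEP 0.5 mM and ADP 0.1 mM. One-hour room-temperature incubation, then coupled luciferase luminescence; 0.5 nM enzyme wells mark activation.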
Cycloheximide cs – counter-screen hit for Shiga toxin inhibitors, cycloheximide; max response, %; cell reporter, cycloheximide protein synthesis inhibition counterscreen; 300,000 tested, 12% active; in the data active means max response mostly above about 13%, no sharp cut-off; inactive means mostly below about 14%; further: read at 38.3 µM for the half of the compounds with a filed dose
RE007 growth inh – less growth of the S. pombe RE007 Vpr strain. S. pombe RE007 Vpr strain, BacTiter-Glo ATP luminescence, 24 h. Potency, µM (titrated, usually from 92.2 µM), actives largely listed as inhibitors. 360,000 tested, 0.21% active. AID 651644; active means well fitted falling curve with a large enough effect; inconclusive means small, poorly fitted or top-dose-only effect; inactive means no such curve, though single readings can be large or run the other way; further: nearly all actives have a fitted effect of over 50% in size
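Fission yeast RE007 carrying one integrated HIV-1 vpr copy, seeded at OD 0.01 in PMG+AL medium with 23 nL pinned compound. Grown 24 h at 30 degrees; viability read by BacTiter-Glo luminescence after 5 min.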
FBPA Giardia inh – Giardia lamblia aldolase inhibition; Potency, µM (top dose mostly 59.6 µM), most hits filed as inhibitors; A8B2U2; 290,000 tested, 0.71% active; AID 2451; purified Giardia FBPA; further: nearly all actives have a fitted effect of over 55% in size
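40 nM FBPA preincubated 10 min at RT with compound (up to 57.5 uM final), then substrate plus GAPDH/TPI/NAD/arsenate coupling and diaphorase/resazurin added. Fluorescence read after 20 min at RT, 525/598 nm.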
Tb PYK inh – inhibitors of Trypanosoma brucei pyruvate kinase; Q57TT1; TbPYK enzyme, Kinase-Glo Plus ATP luminescence, 45 min; Potency, µM (doses to about 76.8 µM), hits mostly inhibitors; 410,000 tested, 0.12% active; AID 624173; further: nearly all actives have a fitted effect of over 50% in size
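Luminescent Kinase-Glo Plus end-point after 45 min room-temperature reaction of T. brucei pyruvate kinase started with 130 uM ADP (final). Buffer TEA 50 mM pH 7.2 with KCl, MgCl2, BSA, Tween-20; titration-based qHTS with fitted concentration-effect curves.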
Shiga inhibitor – Shiga toxin inhibition; Vero cells, Shiga toxin protein synthesis inhibition reporter; inhibition, % at 38.7 µM; 290,000 tested, 9.2% active; in the data active means inhibition mostly above about 28%, no sharp cut-off; inactive means mostly below about 43%
Each line names hits and unclear results; the compound was inactive in the other large screens. Unless noted, the call rests on the fitted dose curve; in most records, active means well fitted curve in the direction sought with a large enough effect; inconclusive means small, poorly fitted or top-dose-only effect, or another doubt; inactive means no such curve, though single readings can be large; an effect the other way counts as inactive or inconclusive.

Cc1onc(-c2ccccc2)c1C(=O)Nc1ccc2c(c1)OCO2	none
COC(=O)c1c(-c2cccnc2)csc1NC(=O)c1ccc2c(c1)OCO2	Cycloheximide cs 37, Tb PYK inh inconclusive, Shiga inhibitor 70
O=C(Nc1ccc2c(c1)OCCO2)c1ccccc1	LmPK inh inconclusive, Cycloheximide cs 42, Shiga inhibitor 69
CN(C)C(Cc1ccccc1)C(=O)c1c[nH]c2ccccc12 (stereo unspecified)	Cycloheximide cs 28
COc1ccc(N=Nc2c(N)n[nH]c2N)cc1	Cycloheximide cs 27, Shiga inhibitor 45
COc1ccccc1OCC#CCN1CCCC1	FBPA Giardia inh inconclusive
O=C(Nc1ccc(NC(=O)c2cc3ccccc3o2)cc1)c1ccc2c(c1)OCCO2	none
Nc1n[nH]c(N)c1N=Nc1ccc(F)cc1	Cycloheximide cs 33
O=C(NCc1ccco1)c1ccc(Cn2c(SCc3ccc(F)cc3)nc3cccnc32)cc1	none (no result: LmPK inh, Cycloheximide cs, RE007 growth inh, FBPA Giardia inh, Shiga inhibitor)
CCn1nc(C)c2c(-c3ccccc3)cc(=O)n(C(C)C(=O)Nc3cccc(F)c3)c21 (stereo unspecified)	none (no result: LmPK inh, Cycloheximide cs, RE007 growth inh, FBPA Giardia inh, Shiga inhibitor)
COC(=O)c1sccc1NC(=O)c1ccc2c(c1)OCO2	none
O=C(Nc1ccc(F)c(Cl)c1)c1cc(C2CCCN(C(=O)c3cccs3)C2)on1 (stereo unspecified)	none (no result: LmPK inh, Cycloheximide cs, FBPA Giardia inh, Shiga inhibitor)
O=C(Nc1cccc([N+](=O)[O-])c1)c1ccc2c(c1)OCCO2	Cycloheximide cs 41, Shiga inhibitor 89
CC[C@H](C)[C@H](NC(=O)[C@H](Cc1cnc[nH]1)NC(=O)[C@@H](NC(=O)[C@H](CCCNC(=N)N)NC(=O)[C@H](CCCCN)NC(=O)[C@H](CCCNC(=N)N)NC(=O)[C@H](CCCCN)NC(=O)[C@@H](N)CC(N)=O)[C@@H](C)CC)C(=O)NCC(=O)N1CCC[C@H]1C(=O)NCC(=O)N[C@@H](CCCNC(=N)N)C(=O)N[C@@H](C)C(=O)N[C@@H](Cc1ccccc1)C(=O)N[C@@H](Cc1ccc(O)cc1)C(=O)N[C@H](C(=O)N[C@H](C(=O)N[C@@H](CCCCN)C(=O)N[C@@H](CC(N)=O)C(=O)N[C@H](C(=O)N[C@H](C(=O)NCC(=O)N[C@H](C(=O)N[C@H](C(=O)N[C@@H](CS)C(=O)O)[C@@H](C)CC)[C@@H](C)O)[C@@H](C)CC)[C@@H](C)CC)[C@@H](C)O)[C@@H](C)O	none (no result: LmPK inh, RE007 growth inh, Tb PYK inh)
c1ccc2c(c1)ncn2CCn1cnc2ccccc21	none
COc1ccc(NC(=O)c2ccc3c(c2)OCO3)cc1Cl	Cycloheximide cs 66, Shiga inhibitor 76
Cc1cccc(NC(=O)C(=O)NNC(=O)c2ccc(C(C)(C)C)cc2)c1	RE007 growth inh inconclusive, FBPA Giardia inh inconclusive
COC(=O)/C=C/c1ccc(C(=O)NCC(=O)N[C@@H](CCC(=O)OC)C(=O)N[C@@H](CC(C)C)C(N)=O)cc1	none (no result: LmPK inh, RE007 growth inh, Tb PYK inh)
Cc1ccc(-c2cc(-c3ccccc3)no2)c(O)c1	Cycloheximide cs 43
O=C1/C(=C/Nc2ccc3c(c2)OCO3)CCc2ccccc21	LmPK inh 13µM, RE007 growth inh inconclusive, FBPA Giardia inh 14µM, Tb PYK inh inconclusive
O=C(/C=C/c1ccccc1Cl)NCCc1ccc(F)cc1	Cycloheximide cs 24, Shiga inhibitor 93
O=c1c2ccccc2ncn1CCCSc1ccccc1	Cycloheximide cs 9.6
Cc1ccccc1N=Nc1c(N)n[nH]c1N	none
Nc1n[nH]c(N)c1N=Nc1ccc(Cl)cc1Cl	Cycloheximide cs 52, Shiga inhibitor 38
Cc1ccc(-n2c(Cn3nc(C(F)(F)F)cc3C)n[nH]c2=S)cc1	Tb PYK inh 10µM
O=C(Nc1ccccc1C(=O)Nc1ccc2c(c1)OCO2)c1cccs1	Cycloheximide cs 17
O=C(Nc1ccc2c(c1)OCCO2)c1ccc(Br)s1	Cycloheximide cs 55, Shiga inhibitor 40
NCCC[C@@H](CC(=O)N[C@@H]1CCNC[C@H]1C(=O)N[C@H](CC(=O)N[C@@H](CCC(=O)O)CC(=O)O)Cc1ccccc1)NC(=O)C[C@H](Cc1ccccc1)NC(=O)[C@@H]1CCCC[C@H]1N	none (no result: LmPK inh, Cycloheximide cs, RE007 growth inh, Tb PYK inh, Shiga inhibitor)
O=C(O)CCSc1nnc(CNc2ccc(Cl)cc2)n1Cc1ccccc1	none
O=C(CSc1nnc(-c2cccnc2)n1Cc1ccccc1)NCc1ccco1	none
CCCCNC(=O)C(NC(=O)c1ccc(-c2ccccc2)cc1)C(=O)c1ccccc1 (stereo unspecified)	none (no result: LmPK inh, Cycloheximide cs, FBPA Giardia inh, Tb PYK inh, Shiga inhibitor)
O=[N+]([O-])c1ccccc1OCCCn1cnc2ccccc21	Cycloheximide cs 34, FBPA Giardia inh inconclusive, Shiga inhibitor 54
O=c1c2ccccc2ncn1CCCOc1ccccc1[N+](=O)[O-]	Cycloheximide cs 26, Shiga inhibitor 82
CC(/C=C/c1ccc(N(C)C)cc1)=N/N=C1/NC(=O)CC(C(=O)Nc2ccc(Cl)cc2)S1 (stereo unspecified)	Cycloheximide cs 48, Shiga inhibitor 60
O=[N+]([O-])c1ccc(N/N=C\c2cccn2-c2ccccc2)nc1	Cycloheximide cs 17
Cc1cccc(NC(=S)NNC(=O)c2sccc2C)c1	LmPK inh inconclusive, Cycloheximide cs 25
O=C(Nc1ccc2c(c1)OCCO2)c1cccc(C(=O)Nc2ccc3c(c2)OCCO3)c1	Cycloheximide cs 34, Shiga inhibitor 37
CCOc1ccc(N(CC)S(=O)(=O)c2cc(Br)cc3c2N(C(C)=O)C(C)C3)cc1 (stereo unspecified)	none (no result: LmPK inh, Cycloheximide cs, RE007 growth inh, FBPA Giardia inh, Shiga inhibitor)
O=C(O)C1CC=CCC1C(=O)Nc1ccc2c(c1)CCC2 (stereo unspecified)	none (no result: FBPA Giardia inh)
Cc1ccc(CSCCNC(=O)/C=C/c2ccccc2Cl)cc1	Cycloheximide cs 32
COc1ccc(NCc2ccc3c(c2)OCO3)cc1Cl	Cycloheximide cs 22, Shiga inhibitor 43
CCc1ccc(C(=O)CSc2n[nH]c(C)n2)cc1	Cycloheximide cs 44, FBPA Giardia inh inconclusive, Tb PYK inh inconclusive, Shiga inhibitor 111
CCc1cc(C(=O)NNC(=S)Nc2cccc(C)c2)cs1	Cycloheximide cs 28, Shiga inhibitor 66
Oc1ccccc1-c1cc(-c2ccccc2)no1	Cycloheximide cs 47, Shiga inhibitor active
Cc1ccccc1-c1cc(-c2ccccc2O)on1	Cycloheximide cs 52, Shiga inhibitor 76
CCOc1cc(NC(=S)NC)c(OCC)cc1NC(=O)c1ccc(OC)cc1	none
CC(C)c1ccc2oc(-c3ccc(NC(=O)c4cccc(Br)c4)cc3)nc2c1	none (no result: LmPK inh, Cycloheximide cs, RE007 growth inh, FBPA Giardia inh, Shiga inhibitor)
CC(=O)Nc1cc(-c2ccc(C(=O)N3CCOCC3)cc2)cn2c(-c3ccc(S(C)(=O)=O)cc3)cnc12	none (no result: LmPK inh, Cycloheximide cs, FBPA Giardia inh, Shiga inhibitor)
Cc1ccc(C(=O)CSc2n[nH]c(C)n2)cc1	Cycloheximide cs 30, FBPA Giardia inh inconclusive, Shiga inhibitor 86
O=C(Nc1ccc2c(c1)OCO2)c1ccc(Cl)cc1Cl	none (no result: FBPA Giardia inh)
CN(C)c1ccc(-c2csc(C(O)c3cccc(Cl)c3)n2)cc1 (stereo unspecified)	none (no result: LmPK inh, Cycloheximide cs, FBPA Giardia inh, Shiga inhibitor)
CS(=O)(=O)Nc1ccc(C(=O)Nc2ccc3c(c2)OCCO3)cc1	Cycloheximide cs 25
O=C1Nc2c(c(=O)[nH]c(=O)n2-c2ccccc2)C1(NS(=O)(=O)c1ccc(Cl)cc1)C(F)(F)F (stereo unspecified)	none (no result: LmPK inh, Cycloheximide cs, RE007 growth inh, FBPA Giardia inh, Shiga inhibitor)
O=C(Nc1ccc(C(=O)N2CCCC2)cc1)c1ccc2c(c1)OCO2	LmPK inh 16µM, Cycloheximide cs 27, RE007 growth inh inconclusive
Cc1ccc(O)c(-c2cc(-c3ccc(F)cc3)no2)c1	Cycloheximide cs 37, Shiga inhibitor 122
CC(Cl)C(=O)c1c[nH]c2ccccc12 (stereo unspecified)	none
